62 compounds from publication PMC4336329 (PLoS ONE, 2015) can be followed below.

About 14,000 (4.5%) of roughly 310,000 compounds showed an effect of 50% or more. The effect is printed as a negative number. The list comes from a sample in which strong results are over-represented; it also holds similar structures and randomly drawn compounds.
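Further: peak tail current of the secondary pulse compared with the same well before compound.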

The assay deals with human ether-à-go-go-related gene (hERG) potassium channel (human, UniProt Q12809). The assay can be described thus: primary screen, population patch clamp on CHO cells stably expressing hERG; higher = less effect of the substance.
Sequence of human ether-à-go-go-related gene (hERG) potassium channel (Q12809 whole entry, looked up): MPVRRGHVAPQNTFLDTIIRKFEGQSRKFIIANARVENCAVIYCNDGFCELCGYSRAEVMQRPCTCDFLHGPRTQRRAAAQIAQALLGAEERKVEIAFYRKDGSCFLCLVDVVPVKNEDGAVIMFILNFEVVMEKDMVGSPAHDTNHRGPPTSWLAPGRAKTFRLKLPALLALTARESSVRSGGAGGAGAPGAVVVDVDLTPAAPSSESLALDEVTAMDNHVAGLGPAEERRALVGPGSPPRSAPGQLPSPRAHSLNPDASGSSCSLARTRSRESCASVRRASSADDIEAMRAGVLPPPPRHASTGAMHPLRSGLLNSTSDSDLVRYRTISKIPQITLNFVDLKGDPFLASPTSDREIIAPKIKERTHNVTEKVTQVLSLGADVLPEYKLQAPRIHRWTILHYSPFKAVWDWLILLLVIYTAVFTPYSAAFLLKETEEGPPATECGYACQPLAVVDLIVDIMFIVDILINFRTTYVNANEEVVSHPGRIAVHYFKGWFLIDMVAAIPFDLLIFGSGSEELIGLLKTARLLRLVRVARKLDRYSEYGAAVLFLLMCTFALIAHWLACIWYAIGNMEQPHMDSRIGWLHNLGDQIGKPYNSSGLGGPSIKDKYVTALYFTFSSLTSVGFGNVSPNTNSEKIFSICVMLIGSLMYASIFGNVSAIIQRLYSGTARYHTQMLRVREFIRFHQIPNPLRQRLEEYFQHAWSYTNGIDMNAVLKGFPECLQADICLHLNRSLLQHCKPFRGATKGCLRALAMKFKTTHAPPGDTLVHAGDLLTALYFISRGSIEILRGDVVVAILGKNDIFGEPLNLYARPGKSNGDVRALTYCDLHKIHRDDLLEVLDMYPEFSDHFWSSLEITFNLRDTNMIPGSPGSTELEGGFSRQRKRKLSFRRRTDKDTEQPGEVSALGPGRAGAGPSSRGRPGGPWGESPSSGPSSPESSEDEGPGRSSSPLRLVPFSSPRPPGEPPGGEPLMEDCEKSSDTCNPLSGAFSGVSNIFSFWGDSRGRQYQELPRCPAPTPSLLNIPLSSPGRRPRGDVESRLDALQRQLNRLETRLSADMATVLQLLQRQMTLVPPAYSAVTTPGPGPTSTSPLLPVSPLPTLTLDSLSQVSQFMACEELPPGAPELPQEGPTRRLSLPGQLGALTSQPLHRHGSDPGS
Consider `CCCCCOc1ccc(Cn2ccnc2)cc1[N+](=O)[O-].Cl`, for which the “hERG current change (%, negative = inhibition) at 10uM” value was -45.4%.

With `Cc1ccc2nc(NC(=O)CSCC(=O)OCC(=O)c3ccc(Br)cc3)sc2c1`, the “hERG current change (%, negative = inhibition) at 10uM” value worked out at 16.5%.

For the compound `Cc1ccc(N2CC(C(=O)Nc3ccc4c(c3)OCO4)CC2=O)cc1` (centres unmarked), the “hERG current change (%, negative = inhibition) at 10uM” value is reported as 9.48%.

Regarding `COc1ccc(N2CCN(c3nc4c(c(=O)n(C)c(=O)n4C)n3CCCc3ccccc3)CC2)cc1`, the “hERG current change (%, negative = inhibition) at 10uM” value was 13.4%.

For the compound `CCCc1nc(C)cc(N2CCN(c3ccccc3)CC2)n1.Cl`, the “hERG current change (%, negative = inhibition) at 10uM” value was -51.7%.

As for `CCC(=O)c1ccc(N2CCN(C(=O)COc3ccccc3F)CC2)c(F)c1`, the “hERG current change (%, negative = inhibition) at 10uM” value was -50.9%.

Take `CCNC(=S)N1CCN(CC(=O)Nc2ccc(OC)cc2)CC1`: the “hERG current change (%, negative = inhibition) at 10uM” value is reported as -34.3%.

With `NS(=O)(=O)c1ccc(CCNC(=O)c2cccc([N+](=O)[O-])c2)cc1`, the “hERG current change (%, negative = inhibition) at 10uM” value is recorded as 11.2%.

As to `Nn1c(Cc2cccc3ccccc23)nnc1SC1CCOC1=O` (centres unmarked), the “hERG current change (%, negative = inhibition) at 10uM” value worked out at -0.158%.

As for `CN(C)CC/C=C1\c2ccccc2Sc2ccc(Cl)cc21.Cl`, the “hERG current change (%, negative = inhibition) at 10uM” value is -56.7%.

Turning to `CCCS(=O)(=O)N1CCCC(C(=O)N2CCC3(CC2)OCCO3)C1` (centres unmarked), the “hERG current change (%, negative = inhibition) at 10uM” value is recorded as 15.7%.

As for `CCCCCOC(=O)C1=C(C)NC(=O)NC1c1ccc(OC)cc1` (centres unmarked), the “hERG current change (%, negative = inhibition) at 10uM” value is on record as 5.95%.

With `CCC(C)NC(=O)CNC(=S)N(CCCN1CCOCC1)Cc1cccs1` (centres unmarked), the “hERG current change (%, negative = inhibition) at 10uM” value is on record as -14.4%.

Turning to `COc1ccc(OC)c(S(=O)(=O)NCC(c2ccc(F)cc2)N2CCN(C)CC2)c1` (centres unmarked), the “hERG current change (%, negative = inhibition) at 10uM” value was found to be -33.8%.

On to `CC(Cc1ccccc1Sc1ccccc1)N(C)C.O=C(O)/C=C\C(=O)O` (centres unmarked), for which the “hERG current change (%, negative = inhibition) at 10uM” value was -69.5%.

For the compound `N#Cc1cc(NC2CCCC2)c([N+](=O)[O-])cc1C#N`, the “hERG current change (%, negative = inhibition) at 10uM” value is -5.68%.

On to `COCCCNc1nc(-c2ccc(Cl)cc2)nc2ccccc12`, for which the “hERG current change (%, negative = inhibition) at 10uM” value came to -1.64%.

`O=C(CSc1nc2ccccc2c(=O)n1CCCN1CCOCC1)Nc1cccc(S(=O)(=O)N2CCCCCC2)c1`: the “hERG current change (%, negative = inhibition) at 10uM” value is listed as -72.2%.

For the compound `Cc1cnc(C(=O)NC2CC(C)(C)Cc3c2cnn3-c2ccccc2)cn1` (centres unmarked), the “hERG current change (%, negative = inhibition) at 10uM” value is -39%.

For the compound `CCOc1ccc2[nH]c3c(NCCN(CC)CC)ncnc3c2c1`, the “hERG current change (%, negative = inhibition) at 10uM” value is recorded as -71.6%.

As for `COc1ccc(C(=O)C2CCN(C(=O)c3ccc(F)cc3)CC2)cc1`, the “hERG current change (%, negative = inhibition) at 10uM” value is on record as -28.5%.

Consider `COC(=O)c1nn(-c2ccccc2)c(Cl)c1/C=N/OCc1ccc(Cl)cc1Cl`, for which the “hERG current change (%, negative = inhibition) at 10uM” value is reported as 20.6%.

As to `NC(=O)c1ccc2c(c1)OCCO2`, the “hERG current change (%, negative = inhibition) at 10uM” value is recorded as 6.04%.

For `O=C(c1ccc2nc[nH]c2c1)N1CCN(S(=O)(=O)c2cccc(F)c2)CC1`, the “hERG current change (%, negative = inhibition) at 10uM” value is given as 12%.

Turning to `O=C(Cn1nnc(-c2ccccc2-n2cnnn2)n1)NCc1ccccc1`, the “hERG current change (%, negative = inhibition) at 10uM” value stood at -5.93%.

For `Cc1cccc(-c2ncc(CN3CCCC(CO)(Cc4ccccc4C)C3)cn2)c1` (centres unmarked), the “hERG current change (%, negative = inhibition) at 10uM” value turned out to be -11.4%.

For `O=C(Nc1ccc(F)cc1F)c1cc2ncc(CCCl)cn2n1`, the “hERG current change (%, negative = inhibition) at 10uM” value was -12.3%.

Take `Cc1cccc(NC(=O)c2cnn(-c3ccc(F)cc3)c2C2CCNCC2)c1C.Cl`: the “hERG current change (%, negative = inhibition) at 10uM” value was determined as -9.71%.

On to `COCCCNc1ncnc2c1nc1n2CCCC1`, for which the “hERG current change (%, negative = inhibition) at 10uM” value is 18.6%.

In the case of `COc1ccc(CCN(C)c2ccc(C(N)=O)cc2[N+](=O)[O-])cc1OC`, the “hERG current change (%, negative = inhibition) at 10uM” value is -6.3%.

As for `COc1ccc(N2CCN(c3nc(-c4cccs4)nc4ccccc34)CC2)cc1`, the “hERG current change (%, negative = inhibition) at 10uM” value was 14.4%.

Consider `CC1CCCCN1S(=O)(=O)c1ccc(NC(=O)c2cccc(-n3cnnn3)c2)cc1` (centres unmarked), for which the “hERG current change (%, negative = inhibition) at 10uM” value was found to be -18.4%.

With `COc1ccc(-c2noc(CSc3nc(N)cc(=O)[nH]3)n2)cc1`, the “hERG current change (%, negative = inhibition) at 10uM” value was found to be 0.145%.

Take `c1csc(CNc2ncnc3ccc(-c4ccoc4)cc23)c1`: the “hERG current change (%, negative = inhibition) at 10uM” value is -13.4%.

Regarding `O=C(CC(Nc1ccccc1)C(=O)O)c1ccccc1` (centres unmarked), the “hERG current change (%, negative = inhibition) at 10uM” value was 11.2%.

Regarding `O=C(NCC(=O)N1CCOCC1)c1ccc(Br)o1`, the “hERG current change (%, negative = inhibition) at 10uM” value is on record as 17.4%.

Consider `Cn1c(SCC(=O)N2CCN(c3ccccc3)CC2)nnc1-c1ccncc1`, for which the “hERG current change (%, negative = inhibition) at 10uM” value is recorded as -19.5%.

Consider `CCOC(=O)C1CCN(C(=O)c2cc3c(C)cc(C)cc3[nH]2)CC1`, for which the “hERG current change (%, negative = inhibition) at 10uM” value is given as -15.2%.

On to `Cc1cc(OCCOCCN(C)CCO)cc(C)c1Cl`, for which the “hERG current change (%, negative = inhibition) at 10uM” value is on record as -40.9%.

For the compound `COc1cccc(NC(=O)CSc2nc(C3CC3)nc3ccccc23)c1`, the “hERG current change (%, negative = inhibition) at 10uM” value is on record as 4.75%.

With `CCc1ccc(OC)c(S(=O)(=O)Nc2ccccc2C)c1`, the “hERG current change (%, negative = inhibition) at 10uM” value was 3.86%.

For `CC(=O)Nc1nc2ccccc2n1CCN1CCOCC1`, the “hERG current change (%, negative = inhibition) at 10uM” value came out at 0.217%.

Consider `CCOC(=O)c1cc(C)[nH]c(=S)c1C#N`, for which the “hERG current change (%, negative = inhibition) at 10uM” value worked out at -23.4%.

As for `CCOc1ccc(NC(=O)C(C)Sc2nccn2C)cc1` (centres unmarked), the “hERG current change (%, negative = inhibition) at 10uM” value is 6.78%.

Take `NC(=O)/C(=C/c1ccco1)NC(=O)/C=C/c1ccccc1`: the “hERG current change (%, negative = inhibition) at 10uM” value is listed as -5.56%.

With `COc1cc(/C=N/NC(=S)NCCN2CCOCC2)cc(OC)c1O`, the “hERG current change (%, negative = inhibition) at 10uM” value was 12.7%.

For `CCc1ccc(NC(=S)N2CCNC(=O)C2CC(=O)OC)cc1` (centres unmarked), the “hERG current change (%, negative = inhibition) at 10uM” value is given as 7.17%.

As to `c1cc2c3c(cccc3c1)C(N1CCCCCC1)=N2`, the “hERG current change (%, negative = inhibition) at 10uM” value is listed as -67%.

Turning to `COc1ccccc1N1CCN(C(=O)Nc2ccc([N+](=O)[O-])cc2)CC1`, the “hERG current change (%, negative = inhibition) at 10uM” value is recorded as -52.4%.

As to `OCCC1CN(CC#Cc2ccccc2)CCN1Cc1ccccc1F` (centres unmarked), the “hERG current change (%, negative = inhibition) at 10uM” value is on record as -7.93%.

Turning to `CS(=O)(=O)N1CCC(C(=O)Nc2cc(Cl)cc(Cl)c2)CC1`, the “hERG current change (%, negative = inhibition) at 10uM” value stood at 4.85%.

Regarding `CCCCC(=O)Nc1cc(N(C)C)nc2ccccc12`, the “hERG current change (%, negative = inhibition) at 10uM” value is reported as -66.3%.

Take `O=C(/C=C\c1ccc2c(c1)OCO2)CC1(O)C(=O)Nc2ccccc21` (centres unmarked): the “hERG current change (%, negative = inhibition) at 10uM” value worked out at -0.111%.

In the case of `CCn1cnc2cc(NCc3cccc(OC)c3O)ccc21`, the “hERG current change (%, negative = inhibition) at 10uM” value is recorded as -5.91%.

As to `Oc1ccc(Nc2nc(-c3ccc(O)cc3)cs2)cc1`, the “hERG current change (%, negative = inhibition) at 10uM” value is recorded as 18.9%.

On to `Nc1nnnn1CC(=O)N/N=C/c1ccc(-c2cccc(Cl)c2)o1`, for which the “hERG current change (%, negative = inhibition) at 10uM” value was 8.79%.

As for `Cc1cc(O)c(CN2CC=C(c3ccccc3)CC2)cc1C(C)C`, the “hERG current change (%, negative = inhibition) at 10uM” value was -14.1%.

Consider `CCN1CCN(Cc2nc3ccc([N+](=O)[O-])cc3c(=O)n2-c2ccc(OC)cc2OC)CC1`, for which the “hERG current change (%, negative = inhibition) at 10uM” value is on record as -52%.

In the case of `Cc1ccc2nc(CSc3nnc4ccccn34)cc(=O)n2c1`, the “hERG current change (%, negative = inhibition) at 10uM” value is 13.2%.

Take `O=C(CN1CCCC1)N/N=C/c1ccc(-c2cccc(Cl)c2)o1`: the “hERG current change (%, negative = inhibition) at 10uM” value was -62.2%.

As for `O=C(CSc1ncccc1-c1nc2ccccc2[nH]1)N1CCCCC1`, the “hERG current change (%, negative = inhibition) at 10uM” value is on record as -16.3%.

For the compound `CCCCNC(=O)C1CCN(Cc2ccc(OCc3ccccc3)c(OC)c2)CC1.O=C(O)C(=O)O`, the “hERG current change (%, negative = inhibition) at 10uM” value was -67.2%.
